In publication PMC7819943, “Rice protein-binding microarrays: a tool to detect cis-acting elements near promoter regions in rice” one finds binding signal data, which are given here for 42 sequences.

The full ranking holds about 35,000 sequences; the median of “fluorescence intensity (a.u.)” is about 10,000, and the highest 2% start at about 52,000. Shown is part of a subset that was picked to be rich in the highest values.

In the assay the target is T1, OsWOX13 (Oryza sativa, UniProt Q5QMM3 1-267).
T1 sequence: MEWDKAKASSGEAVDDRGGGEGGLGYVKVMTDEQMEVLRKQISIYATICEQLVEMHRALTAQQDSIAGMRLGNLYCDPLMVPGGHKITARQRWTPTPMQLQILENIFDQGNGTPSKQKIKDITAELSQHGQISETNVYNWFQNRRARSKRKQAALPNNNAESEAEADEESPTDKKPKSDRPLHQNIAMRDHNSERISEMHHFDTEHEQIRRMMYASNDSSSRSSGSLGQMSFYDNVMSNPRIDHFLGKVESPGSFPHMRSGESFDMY
The assay is described as follows: protein-binding microarray (RPBM); PBS, 2% BSA, 51.3 ng/ul salmon testes DNA, 50 uM zinc acetate, 200 nM TF, 25 C, 1 h; high values mean tight binding. As to conditions: protein: recombinant; tags: N-terminal polyhistidine and DsRed monomer fusion (pET32a); label: CyDye5-dUTP incorporated in the synthesized complementary strand; 3' TTTTT single-stranded linker to array surface; dsDNA, one strand shown. An outline of the steps:
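An Axon 4000B scanner gave the binding signal as per-feature fluorescence intensity in arbitrary units. This followed washing of a custom Agilent array that had been incubated for 1 h at 25 °C with 200 nM protein in PBS, 2% BSA, salmon testes DNA and 50 µM zinc acetate. The proteins were transcription factors fused at the N-terminus to polyhistidine and DsRed, expressed in E. coli BL21-CodonPlus and purified on Ni–NTA.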
With “CACTCTTGCATTTCTTTGATTGCAAATTTCCAAGGCAGAACGGAGTCACCTAGTGCAG”, the binding signal is 5250 fluorescence intensity (a.u.).
For “GCAGATTAGTCGTTAGTGGTGACAGAAACGGCAAAAGTGGCGGAGTCACCTAGTGCAG” the value was 6220 fluorescence intensity (a.u.).
Regarding “CACCATGATTGATTGCTCCATGCACACACATTGAGACACGCGGAGTCACCTAGTGCAG”, the binding signal was 59700 fluorescence intensity (a.u.).
On to “TGGGCCTGATTAACATGTGCTGTAGAATCGTACAACTGTGCGGAGTCACCTAGTGCAG”, for which the binding signal is 7530 fluorescence intensity (a.u.).
In the case of “AATTCTAATTGGGGAGCATTTAAAGGCTGGGTTTTAGTGGCGGAGTCACCTAGTGCAG”, the binding signal was 20100 fluorescence intensity (a.u.).
Consider “AAACTTCATTTAGTAGATTGATTTTCTTAACCGAATATAGCGGAGTCACCTAGTGCAG”, for which the binding signal is 9560 fluorescence intensity (a.u.).
For the sequence “AATAAAATAAATGATCAAATGAATTATGAAAACTCGTGACCGGAGTCACCTAGTGCAG”, the binding signal is 5260 fluorescence intensity (a.u.).
Take “GATTAATTTAGAAATTTTGAATTCTATTACATAATGATCACGGAGTCACCTAGTGCAG”: the binding signal is 20600 fluorescence intensity (a.u.).
The figure for “GAATACTGACAGTAAAGATGATTGCAGAATTAGCTCATAGCGGAGTCACCTAGTGCAG” is 19400 fluorescence intensity (a.u.); for “TTTATACGAAAATCAATAATTATAGCAGATATCCACAAGGCGGAGTCACCTAGTGCAG” it is 5700 fluorescence intensity (a.u.).
For “GTGATAATTGCAAAATTAGGAATTATGCAAGGGGTGTAGACGGAGTCACCTAGTGCAG” the value was 49400 fluorescence intensity (a.u.); for “TCTAATTGAAATTATTGTGTTTATGTATAAAGACAAATACCGGAGTCACCTAGTGCAG”, 24900 fluorescence intensity (a.u.); for “CATGATTTTACTTTCTTTTCAGGTCTTAGGAGTGAGCTTCCGGAGTCACCTAGTGCAG”, 9930 fluorescence intensity (a.u.).
On to “TCTTAATAATTATTTCTTAATTAATTCTGTGCTAATTGTGCGGAGTCACCTAGTGCAG”, for which the binding signal was 54300 fluorescence intensity (a.u.).
For “CAATAAATTTGAATAGCAATTGGTATATGTCATATCTGGTCGGAGTCACCTAGTGCAG”, the binding signal was 14900 fluorescence intensity (a.u.).
Regarding “TAAATTTGATTCCATTTCCGTTGCCTGTTCATTTCGTCGACGGAGTCACCTAGTGCAG”, the binding signal is 6090 fluorescence intensity (a.u.).
For “TCTGGTCGTAAATTGACAACCAACCTTAAGAAAATCCAGGCGGAGTCACCTAGTGCAG” the value was 21300 fluorescence intensity (a.u.); for “GGTGATTGCATTTGATTGGGTGGAAAAGGTTTGATTTTGTCGGAGTCACCTAGTGCAG”, 64900 fluorescence intensity (a.u.).
Take “TTGTTTGATTTGTTAGGGGTGGTAAGAGCAGCCTTGTATTCGGAGTCACCTAGTGCAG”: the binding signal is 21000 fluorescence intensity (a.u.).
Turning to “TTATAATTACTACATTATAATAAAAGTAAAATTGTATTTACGGAGTCACCTAGTGCAG”, the binding signal is 12100 fluorescence intensity (a.u.).
For “CATTATAGATTAATACATTTTGGGATGGAGGGAGTACTCACGGAGTCACCTAGTGCAG”, the binding signal is 3200 fluorescence intensity (a.u.).
For “TTTGATTTAATTTGTTCTGCAAACAGTCCGGAAAATGCCTCGGAGTCACCTAGTGCAG” the value was 53500 fluorescence intensity (a.u.).
For the sequence “TGTCTAATTGGTATCGTGAAGACTCTGAACCATTTCCATCCGGAGTCACCTAGTGCAG”, the binding signal was 35200 fluorescence intensity (a.u.).
Take “TGGCGGATTGATCTGGAGGTGGGCTTGTTGGGGTTGCTGTCGGAGTCACCTAGTGCAG”: the binding signal was 14400 fluorescence intensity (a.u.).
As to “GCTGCTCGGATTTGATTGATTGATTGATTGGCGGGTGGTCCGGAGTCACCTAGTGCAG”, the binding signal is 64500 fluorescence intensity (a.u.).
Regarding “CTACAAAATTAAGCTGATAGCAACATCATTCACACATGGACGGAGTCACCTAGTGCAG”, the binding signal was 4120 fluorescence intensity (a.u.).
As to “CAGAATGACAACATTGACTGATTGACACTAGAAATACATACGGAGTCACCTAGTGCAG”, the binding signal was 39000 fluorescence intensity (a.u.).
On to “ACTAATCTGATTGTGTCACTTGTGCGATTGATGGAGTTCACGGAGTCACCTAGTGCAG”, for which the binding signal is 23900 fluorescence intensity (a.u.).
The figure for “CTTAATGTATGTTGATTTGTCATCACATGTATGATTAGGGCGGAGTCACCTAGTGCAG” is 56400 fluorescence intensity (a.u.).
Turning to “CCGTCGCCTGATGGAGCAGAATCGTGAAACACGTTGTAAGCGGAGTCACCTAGTGCAG”, the binding signal was 57800 fluorescence intensity (a.u.).
For “TCGATCACAAATTAATATTGTTTGCATACATACTCATATGCGGAGTCACCTAGTGCAG”, the binding signal was 6200 fluorescence intensity (a.u.).
The figure for “TTATATAGTTACCAAAATTTGACAGCAAACTAAATGTAGCCGGAGTCACCTAGTGCAG” is 3680 fluorescence intensity (a.u.); for “ATAGATAGATAGATAGATAGATAGATTGATCGATCGATCGCGGAGTCACCTAGTGCAG” it is 55400 fluorescence intensity (a.u.).
In the case of “GAAATTGATTTATCCAGGGAAACTGTCGTGACAAATTTCGCGGAGTCACCTAGTGCAG”, the binding signal was 49300 fluorescence intensity (a.u.).
Consider “CCCAAACGCCCTGAAATCAAATTGAATATTCCAATTTGCACGGAGTCACCTAGTGCAG”, for which the binding signal was 4630 fluorescence intensity (a.u.).
For “GATTATGATTTGGAGAAAATTGCATCCATAAAACATTAATCGGAGTCACCTAGTGCAG”, the binding signal is 8000 fluorescence intensity (a.u.).
In the case of “ATGGAAATTGATTAGGAGATTATTGATGCGATAAGTAGTACGGAGTCACCTAGTGCAG”, the binding signal is 37000 fluorescence intensity (a.u.).
In the case of “GAACTAATTGATACATTAGCCACTTGATGAGCTCCTCTCCCGGAGTCACCTAGTGCAG”, the binding signal was 58600 fluorescence intensity (a.u.).
As for “GCCAACCTTATAGCTAATTATTATATATATTGACTTTAAGCGGAGTCACCTAGTGCAG”, the binding signal was 4860 fluorescence intensity (a.u.).
For the sequence “GAAATTAATTTTAATAGTGTTTTCATATTATTTCCATGCGCGGAGTCACCTAGTGCAG”, the binding signal was 46500 fluorescence intensity (a.u.).
Turning to “AGCTAGCTTTGACTAATCAATCAGCAGCTAATTTCAGTCTCGGAGTCACCTAGTGCAG”, the binding signal was 13700 fluorescence intensity (a.u.).
The figure for “GAGATCACATTAACTAATTGATTAACTAATTACTTCATCCCGGAGTCACCTAGTGCAG” is 29600 fluorescence intensity (a.u.).
